Bioassay records as filed in PubChem BioAssay.
Cruzain Triton – inhibitors of Trypanosoma cruzi cruzain with detergent; Potency, µM, for inactives: max response, negative = inhibition, actives largely listed as inhibitors; 200,000 compounds, 0.43% hits; purified cruzain, Z-FR-AMC fluorescence, 0.01% Triton; P25779;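 note: plate controls were neutral wells for no effect and buffer without enzyme for full effect; nearly all actives have a fitted effect of over 40% in size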
Target sequence (P25779 123-467 limits assumed): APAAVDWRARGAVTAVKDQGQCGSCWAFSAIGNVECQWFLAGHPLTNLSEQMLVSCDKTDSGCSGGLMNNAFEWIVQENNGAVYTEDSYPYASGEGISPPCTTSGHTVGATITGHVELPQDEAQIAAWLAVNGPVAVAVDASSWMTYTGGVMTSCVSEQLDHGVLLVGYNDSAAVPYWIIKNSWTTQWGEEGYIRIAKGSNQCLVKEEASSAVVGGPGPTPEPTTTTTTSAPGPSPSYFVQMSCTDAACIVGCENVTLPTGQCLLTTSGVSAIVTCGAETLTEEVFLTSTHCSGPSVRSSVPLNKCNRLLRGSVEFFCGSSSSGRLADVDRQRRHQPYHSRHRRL
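Detergent-containing arm of a paired screen for aggregation-based inhibition: 0.01% Triton X-100 present. Cruzain at 1.5 nM cleaved 2 uM Z-FR-AMC at pH 5.5 with 5 mM DTT; AMC fluorescence gain over 60 s measured activity.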
Cruzain inh noDet – cruzain (T. cruzi) inhibition without detergent; P25779; purified cruzain, Z-FR-AMC fluorescence, no detergent; Potency, µM, for inactives: max response, negative = inhibition, hits mostly inhibitors; 200,000 compounds, 2.3% hits;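 note: plate controls were enzyme without inhibitor for no effect and buffer without enzyme for full effect; nearly all actives have a fitted effect of over 40% in size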
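Purified cruzain at 1.5 nM, pre-incubated 15 min with compound at room temperature in 100 mM sodium acetate pH 5.5, 5 mM DTT, 0.00005% Triton X-100. Reaction started with 2 uM Z-FR-AMC; AMC fluorescence increase over 60 s gives rate.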
An asterisk follows results filed as active; u = inconclusive. A selection: hits, their analogues and other compounds. The true share with any hit is near 2.4%. Calls come from the whole dose curve; as a rule, active = well fitted curve in the direction sought with a large enough effect; inconclusive = small, poorly fitted or top-dose-only effect, or another doubt; inactive = no such curve, though single readings can be large; an effect the other way counts as inactive or inconclusive. Potency is the fitted concentration of half-maximal effect.

SMILES	Cruzain Triton	Cruzain inh noDet
CCOc1ccc(-c2nnc(SCC(=O)NCc3ccc(Cl)cc3)o2)cc1	25µM*	20µM*
CCN(C#N)c1nc(NC(C)C)nc(NC(C)C)n1	0%	7%
Fc1ccc2c(Cl)c(-c3nnc(-c4cccs4)o3)sc2c1	4%	10µM*
CC1CCC2(CC1)NC(=O)N(CC(=O)Nc1nc(-c3ccc(F)cc3)cs1)C2=O (configuration not stated)	6%	25µM*
Cn1c(NCCCCO)nc2c1c(=O)n(Cc1ccc(Cl)cc1)c(=O)n2C	-3%	u
CCCNC(=O)C1Cc2cc(S(=O)(=O)N3CCCCCC3)ccc2N1C(C)=O (configuration not stated)	0%	1%
Cc1cccc2cc(CN(Cc3cccs3)C(=S)NCC3CCCO3)c(=O)[nH]c12 (configuration not stated)	-8%	3%
Cc1cccc(C(C)C)c1NC(=O)c1ccc2c(c1)CCN2S(C)(=O)=O	-1%	1%
CC(=O)c1c(C)[nH]c(C(=O)OCC(=O)Nc2cc(S(=O)(=O)N3CCCC3)ccc2Cl)c1C	-5%	-2%
Cc1ccc(NC(=O)COC(=O)/C=C/c2cccs2)cc1	0%	-8%
Cc1cc(NC(=O)CC2CCCC2)n(-c2nc3ccccc3[nH]2)n1	-7%	-12%
CCCCN(CC)C(=O)CSc1nc2ccccc2c(=O)n1Cc1ccco1	-5%	-4%
CCS(=O)(=O)c1c(Nc2cc(C)ccc2C)sc(C(=O)c2ccccc2)c1N	-8%	-9%
Cc1cc(C)cc(NC2=C(c3ccccc3)C(=O)c3ccccc32)c1	-8%	-18%
COCCNC(=O)CCCn1c(=O)[nH]c2ccsc2c1=O	1%	1%
O=C(O)c1cc2c(s1)-c1ccccc1CC2	-1%	-4%
N=C(N)c1ccc(OCCCCCOc2ccc(C(=N)N)cc2)cc1 (tested in a mixture with another compound)	-4%	-4%
CC(=O)C1=C(C)NC(SCC(=O)c2ccc(Cl)c(Cl)c2)=C(C#N)C1c1ccco1 (configuration not stated)	-20%	u
CCOc1cc(/C=N/NC(N)=O)cc(Br)c1OCC(=O)Nc1ccccc1C	-8%	u
COc1cc(/C=C(/C#N)c2nc3ccccc3[nH]2)ccc1Oc1ncccc1[N+](=O)[O-]	3%	u
Cc1ccccc1Cc1c(C)nc2nc(SCC(=O)N(C)c3ccccc3)nn2c1C	0%	-6%
CCSc1nnc(NC(=O)COc2ccccc2)s1	-5%	u
Cc1sc2nc(SCC(=O)NCc3ccco3)n(-c3ccccc3)c(=O)c2c1C	3%	-10%
COc1cccc(CNC(=O)C(C)n2c(=O)cc(-c3ccccc3)c3c(C)nn(C)c32)c1 (configuration not stated)	-7%	u
Cc1ccc(NC(=O)c2ccc(Cl)cc2Cl)c(C(=O)c2ccccc2)c1	-4%	-4%
SMILES	Cruzain Triton	Cruzain inh noDet
Cc1cccc(NC(=O)c2sc(-n3nc(C)c(CCC(C)C)c3C)nc2C)c1	-1%	5%
O=C(CSc1nnc(COc2ccc(Cl)cc2)o1)N1CCN(c2ccccc2)CC1	-8%	-2%
Cc1cc(C)cc(NC(=O)C2CC(=O)N(c3ccccc3)C2)c1 (configuration not stated)	-3%	1%
O=C(Nc1nc(-c2cc(Cl)sc2Cl)cs1)c1cccs1	-5%	u
CCCCNC(=O)C(c1ccc(OCC(=O)OC)c(C(=O)OC)c1)N(CCC1=CCCCC1)C(=O)CCCCCN1C(=O)NC(c2ccc(-c3ccccc3)cc2)C(C(=O)OCc2ccccc2)=C1C (configuration not stated)	0%	-3%
COC(=O)c1cc(Cl)ccc1NC(=O)CSc1ncc(S(=O)(=O)c2ccc(Br)cc2)c(=O)[nH]1	25µM*	u
Cc1sc2nc(COC(=O)c3ccc(N4CCCC4)c([N+](=O)[O-])c3)[nH]c(=O)c2c1C	-7%	u
COC(=O)c1cc(OC)c(OC)cc1N	-2%	-24%
Cc1ccc(S(=O)(=O)NC(=O)NCc2ccccc2)cc1	6%	11%
Cc1cccc(C(c2sc3nc(-c4ccco4)nn3c2O)N2CCN(c3ccccc3)CC2)c1 (configuration not stated)	-8%	9%
COc1ccc(-c2noc(-c3ccc(NC(C)c4ccccc4)c([N+](=O)[O-])c3)n2)cc1OC (configuration not stated)	-5%	13µM*
Cc1ccc(O)c(/C=N/NC(=O)C2=NNC(c3ccccc3)(c3ccccc3)C2)c1	-15%	13µM*
COC(=O)c1cc(NC(=O)CC2SC(=Nc3ccccc3)N(CCc3c[nH]c4ccccc34)C2=O)cc(C(=O)OC)c1 (configuration not stated)	15%	5µM*
Cc1cccc(C)c1NC1=NC2(CCCCC2)N=C(N)N1	2%	4%
O=C(Nc1nc(-c2ccccc2)cs1)C1CCCN(S(=O)(=O)c2ccccc2)C1 (configuration not stated)	5%	20µM*
COc1cc(SC#N)ccc1N=Cc1c(C)[nH]n(-c2ccc(C)c(C)c2)c1=O	-5%	-5%
COc1cccc(NC(=O)Cn2c(=O)n(CC(=O)NCCc3ccccc3)c(=O)c3sccc32)c1	-3%	1%
N/C(=N\OC(=O)Oc1ccccc1)c1cccc([N+](=O)[O-])c1	-7%	4%
CN(Cc1ccc(F)cc1)S(=O)(=O)c1nnc(NC(=O)c2ccc(F)cc2)s1	-3%	16µM*
COc1ccc(/C=N/NC(=O)c2cccc([N+](=O)[O-])c2)cc1OC(=O)c1ccccc1	-1%	25µM*
Cc1cccc(NS(=O)(=O)c2ccc3c(c2)CCN3C(=O)C2CC2)c1C	-5%	-19%
Cc1ccc(-c2nnc3n2N=C(c2ccccc2)CS3)cc1	-1%	-17%
CCN(CC)c1ccc(/C=C(\C#N)c2nc(-c3cccs3)c(NC(C)=O)s2)cc1	-4%	16µM*
N#C/C(C(=O)NCc1ccccc1)=C1/N=C(NC(=O)c2cccs2)c2ccccc21	-4%	25µM*
CC(=O)Oc1oc(-c2ccccc2)nc1C=Nc1ccccc1	25µM*	25µM*
SMILES	Cruzain Triton	Cruzain inh noDet
Cc1ccc(NC(=O)/C(=C\c2ccc([N+](=O)[O-])cc2)NC(=O)c2ccccc2)cc1	-1%	5%
C[C@@]1([C@@H](NC(=O)c2cccs2)c2ccc(-c3ccccc3)cc2)C[C@H]1C1CCCCC1	-2%	7.9µM*
N#C/C(=C\c1cn(CCOc2ccccc2)c2ccccc12)C(=O)NCc1ccco1	14%	1%
Cc1ccc(C(=O)COC(=O)C2CC(=O)N(c3nc(-c4ccccc4)cs3)C2)cc1C (configuration not stated)	2%	32µM*
COc1ccc(C(=O)NCC(=O)OCC(=O)Nc2cc(OC)ccc2OC)cc1	u	-18%
O=c1c2ccccc2nc(SCc2nnc(-c3ccccc3Br)o2)n1-c1ccccc1	-1%	32µM*
CCCOc1ccc(C2c3c(-c4ccccc4O)n[nH]c3C(=O)N2CCc2ccccc2)cc1OCC (configuration not stated)	-2%	13µM*
COc1ccccc1OCCn1c(NC(=O)c2ccccc2Cl)nc2ccccc21	-6%	20µM*
Cc1ccc(-c2nc(CS(=O)(=O)CC(=O)N3CCN(c4cccc(C)c4C)CC3)c(C)o2)cc1	4%	-7%
COc1ccc2[nH]c(=O)c(CN(CCO)S(=O)(=O)c3c(C)ccc4nsnc34)cc2c1	-4%	-4%
Brc1ccccc1-c1nnc(CSc2nncn2-c2ccccc2)o1	2%	-8%
